Experimental data taken from PubChem BioAssay (NCATS).
“And” between values parts separate entries of the source, which are not always exact repeats. Equal values may be shown once. Results filed as inconclusive are left out. Some compounds were tested as several samples or in several runs, with calls that do not always agree. The source made the active and inactive calls. Calls come from the whole dose curve; as a rule, active = well fitted curve in the direction sought with a large enough effect; inconclusive = small, poorly fitted or top-dose-only effect, or another doubt; inactive = no such curve, though single readings can be large; an effect the other way counts as inactive or inconclusive.

Assays:
[1] = Viability qHTS for spleen associated tyrosine kinase inhibitor (SYKi) naive MV4-11 cells (AID 1963823); note: nearly all actives have a fitted effect of over 40% in size; note: potency is the fitted concentration of half-maximal effect
In short: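 In this viability screen, compounds acted on SYK inhibitor naive MV4-11 cells for three days (72 hr, 37 C). Remaining viable cells were measured by CellTiter-Glo luminescence following a 10 min room-temperature development.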

[2] = Viability qHTS for spleen associated tyrosine kinase inhibitor (SYKi) drug resistant MV4-11 cells (AID 1963824); note: nearly all actives have a fitted effect of over 35% in size; note: potency is the fitted concentration of half-maximal effect
In short: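 SYK-inhibitor-resistant MV4-11 AML cells were seeded at 500 per well onto compound and cultured 72 hours (37 °C, 5% CO2). CellTiter-Glo was then added, and after 10 min at room temperature, luminescence gave viability.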

[3] = Quantitative highthroughput screen to assess conditional lethalithy of NOMO1 cells grown in RPMI1640 with untreated serum (RPMI+s) (AID 1963876); note: nearly all actives have a fitted effect of over 35% in size; note: potency is the fitted concentration of half-maximal effect;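 for Viability: 100% = DMSO wells and 0% = empty wells without cells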
In short: (§1)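 Each medium arm—HPLM with 10% dialyzed FBS, or RPMI1640 with 5 mM glucose and 10% untreated or dialyzed FBS—was screened against an 11-point, 3-fold compound titration for 48 h at 37 °C, with CellTiter-Glo luminescence as endpoint.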

[4] = Quantitative highthroughput screen to assess conditional lethalithy of NOMO1 cells grown in RPMI1640 with dialyzed fetal bovine serum (RPMI+ds) (AID 1963877); note: nearly all actives have a fitted effect of over 30% in size; note: potency is the fitted concentration of half-maximal effect;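 for Viability: series mostly up to about 46 µM; 100% = DMSO control wells and 0% = empty wells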
In short: as §1

[5] = Quantitative highthroughput screen to assess conditional lethalithy of NOMO1 cells grown in Human Plasma-Like Medium with dialyzed fetal bovine serum (HPLM+ds) (AID 1963878); note: nearly all actives have a fitted effect of over 35% in size; note: potency is the fitted concentration of half-maximal effect;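 for Viability: 100% = DMSO wells and 0% = empty wells on each plate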
In short: as §1

[6] = Quantitative highthroughput screen to assess conditional lethalithy of SEM cells grown in Human Plasma-Like Medium with dialyzed fetal bovine serum (HPLM+ds) (AID 1963882); note: nearly all actives have a fitted effect of over 35% in size; note: potency is the fitted concentration of half-maximal effect; for Viability: series mostly up to about 46 µM
In short: as §1

[7] = Quantitative highthroughput screen to assess conditional lethalithy of SEM cells grown in RPMI1640 with unreated serum (RPMI+s) (AID 1963883); note: nearly all actives have a fitted effect of over 35% in size; note: potency is the fitted concentration of half-maximal effect;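 for Viability: 100% = DMSO wells and 0% = empty wells without cells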
In short: as §1

[8] = Quantitative highthroughput screen to assess conditional lethalithy of SEM cells grown in RPMI1640 with dialyzed fetal bovine serum (RPMI+ds) (AID 1963884); note: nearly all actives have a fitted effect of over 35% in size; note: potency is the fitted concentration of half-maximal effect;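 for Viability: series mostly up to about 46 µM; 100% = DMSO control wells and 0% = empty wells without cells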
In short: as §1

[9] = Cellular viability qHTS for adrenocortical cancer (ACC) cell line SW-13 (AID 1963989); conditions: SW-13 ACC cells viability, CellTiter-Glo, 48 h; activity (max response): stronger effect = lower value; note: nearly all actives have a fitted effect of over 65% in size; note: potency is the fitted concentration of half-maximal effect;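 for activity (max response): cells grown in serum-free medium with ITS supplement; % is set by controls: 0 for no effect and ±100 for the full control effect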
In short: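 SW-13 cells in ITS-supplemented serum-free DMEM were plated overnight, then exposed for 48 h at 37C to compound titrations (up to 46 uM final). Viability was read by CellTiter-Glo luminescence; four-parameter logistic fits gave IC50 and efficacy.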

[10] = Quantitative highthroughput screen to assess conditional lethalithy of P12 Ichikawa cells grown in Human Plasma-Like Medium with dialyzed fetal bovine serum (HPLM+ds) (AID 1963879); conditions: Potency: viability
In short: as §1

[11] = Cellular viability qHTS for adrenocortical cancer (ACC) cell line NCI-H295R (AID 1963990); note: nearly all actives have a fitted effect of over 60% in size; note: potency is the fitted concentration of half-maximal effect
In short: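 Luminescent ATP read-out (CellTiter-Glo, 20 min RT) after 48 h drug exposure of NCI-H295R cells; a titration up to 46 uM final. Data normalized to doxorubicin (100% inhibition) and DMSO (0%); 4-parameter fit gives IC50, max response.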

[12] = Quantitative highthroughput screen to assess conditional lethalithy of P12 Ichikawa cells grown in RPMI1640 with dialyzed fetal bovine serum (RPMI+ds) (AID 1963880); conditions: Potency: P12-Ichikawa viability; note: nearly all actives have a fitted effect of over 35% in size; note: potency is the fitted concentration of half-maximal effect;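 for Viability: 100% = DMSO wells and 0% = empty wells on each plate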
In short: as §1

[13] = Quantitative highthroughput screen to assess conditional lethalithy of P12 Ichikawa cells grown in RPMI1640 with untreated serum (RPMI+s) (AID 1963881); conditions: Potency: viability; note: nearly all actives have a fitted effect of over 35% in size; note: potency is the fitted concentration of half-maximal effect;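 for Viability: series mostly up to about 46 µM; 100% = DMSO wells and 0% = empty wells without cells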
In short: as §1

Compound	Potency [1]	Potency [2]	Potency [3]	Potency [4]	Potency [5]	Potency [6]	Potency [7]	Potency [8]	activity (max response) [9]	Potency [10]	Potency [11]	Potency [12]	Potency [13]	Potency [9]
CN1C2CCC1CC(OC(=O)C(CO)c1ccccc1)C2 (stereo unspecified)	inactive	inactive	inactive	inactive	inactive	inactive	inactive	inactive	-20.1% (inactive)					
Clc1ccc(C(Cn2ccnc2)OCc2c(Cl)cccc2Cl)c(Cl)c1 (stereo unspecified)	16.8 µM (active) and 8.33 µM (active)	21.1 µM (active) and 8.33 µM (active)	inactive	inactive	inactive	inactive	inactive	inactive		inactive	25100 nM (active)			
O=C(O)CCCCCC(=O)NN=C1CCCC1	inactive	inactive	inactive	inactive	inactive	inactive	inactive	inactive	2.29% (inactive)			inactive	inactive	
CCOc1cc2c(c(F)c1OCC)C(=N)N(CC(=O)c1cc(N3CCOCC3)c(OC)c(C(C)(C)C)c1)C2	9.2 µM (active)	18.4 µM (active) and 4.68 µM (active)	inactive	inactive	inactive							inactive		
COc1cc2c(Oc3ccc(NC(=O)C4(C(=O)Nc5ccc(F)cc5)CC4)cc3F)ccnc2cc1OCCCN1CCOCC1	inactive and 2.6 nM (active)	3.7 nM (active)	11800 nM (active)	5900 nM (active)	13200 nM (active)						2820 nM (active)	1660 nM (active)	2350 nM (active)	3160 nM (active)
c1ccc2c(CCNc3ccc(Nc4ccncc4)cc3)c[nH]c2c1	1.16 µM (active) and 525 nM (active)	731 nM (active) and 590 nM (active)	16600 nM (active)	18700 nM (active)	14800 nM (active)	935 nM (active)	372 nM (active)	833 nM (active)			3550 nM (active)	20900 nM (active)	16600 nM (active)	1580 nM (active)
Cc1nc(Nc2n[nH]c3c2CN(C(=O)N[C@H](CN(C)C)c2ccccc2)C3(C)C)c2sccc2n1	0.0132 µM (active)	11.8 nM (active)	1320 nM (active)	3720 nM (active)	1480 nM (active)	743 nM (active)	332 nM (active)	1180 nM (active)			28200 nM (active)	1480 nM (active)	1660 nM (active)	3160 nM (active)
S=P(N1CC1)(N1CC1)N1CC1	inactive and 6.61 µM (active)	3320 nM (active)	inactive	inactive							inactive	inactive	inactive	
